# Data as given in the supplement of paper PMC10849652.
# The full data set covers some 7,900 targets. This sample favours those with a hit. About 0.6% of all pairs of compound and target were hits. A number with no mark means an inactive call.
# Compound: CC(C)C1=C2N=C(C=C(N2N=C1)NCC3=CC=CC=C3)NCCCCCCN
# Assay: log2 fold change, soluble protein after heating vs DMSO (PISA); higher = thermal stabilisation; K562 cells, 10 uM, 30 min; active = over 0.2 and 3.5 SD of the protein, either way, in both replicates (recomputed)
# Method in brief: (§1)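 K562 cells at 2×10^6 cells/mL were given 10 μM compound for 30 min. Aliquots then went through 3 min of heating across 48°C-58°C, were pooled, and were extracted in PBS with 0.5% NP-40 at 4°C, and the supernatant after 21,000xg for 90 min was quantified by TMTpro 16plex LC-MS/MS with channel sums equalised. Thermal stability relative to control samples, from duplicates, is given as log2 fold change.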
# Sequence of UniProt Q92585 (Q92585 whole entry, looked up): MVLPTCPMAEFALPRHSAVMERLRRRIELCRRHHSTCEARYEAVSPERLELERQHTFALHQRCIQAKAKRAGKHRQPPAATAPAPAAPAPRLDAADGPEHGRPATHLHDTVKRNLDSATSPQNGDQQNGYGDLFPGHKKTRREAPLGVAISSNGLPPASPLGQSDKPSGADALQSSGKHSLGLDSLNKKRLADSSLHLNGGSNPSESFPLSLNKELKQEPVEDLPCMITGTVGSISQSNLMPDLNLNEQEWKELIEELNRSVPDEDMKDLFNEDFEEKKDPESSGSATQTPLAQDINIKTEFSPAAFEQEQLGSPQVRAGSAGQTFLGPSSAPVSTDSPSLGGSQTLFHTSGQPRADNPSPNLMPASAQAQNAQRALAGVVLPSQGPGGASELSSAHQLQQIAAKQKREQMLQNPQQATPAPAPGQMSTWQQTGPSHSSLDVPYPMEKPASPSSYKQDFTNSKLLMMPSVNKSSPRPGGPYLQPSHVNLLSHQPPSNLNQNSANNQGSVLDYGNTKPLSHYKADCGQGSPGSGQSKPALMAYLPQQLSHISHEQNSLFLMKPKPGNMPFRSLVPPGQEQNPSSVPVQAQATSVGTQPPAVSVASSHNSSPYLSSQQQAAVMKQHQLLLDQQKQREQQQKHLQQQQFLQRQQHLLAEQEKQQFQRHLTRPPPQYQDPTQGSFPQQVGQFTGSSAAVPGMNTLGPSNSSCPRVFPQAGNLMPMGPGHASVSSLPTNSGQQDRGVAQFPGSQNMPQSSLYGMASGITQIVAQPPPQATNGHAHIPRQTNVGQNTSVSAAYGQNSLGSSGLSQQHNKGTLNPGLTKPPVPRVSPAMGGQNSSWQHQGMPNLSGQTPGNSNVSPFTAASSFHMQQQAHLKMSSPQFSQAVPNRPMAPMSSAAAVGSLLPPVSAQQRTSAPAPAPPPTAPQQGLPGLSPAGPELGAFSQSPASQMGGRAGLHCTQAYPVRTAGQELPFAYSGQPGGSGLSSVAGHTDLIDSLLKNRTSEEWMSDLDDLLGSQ
# Sequence of UniProt O94889 (O94889 whole entry, looked up): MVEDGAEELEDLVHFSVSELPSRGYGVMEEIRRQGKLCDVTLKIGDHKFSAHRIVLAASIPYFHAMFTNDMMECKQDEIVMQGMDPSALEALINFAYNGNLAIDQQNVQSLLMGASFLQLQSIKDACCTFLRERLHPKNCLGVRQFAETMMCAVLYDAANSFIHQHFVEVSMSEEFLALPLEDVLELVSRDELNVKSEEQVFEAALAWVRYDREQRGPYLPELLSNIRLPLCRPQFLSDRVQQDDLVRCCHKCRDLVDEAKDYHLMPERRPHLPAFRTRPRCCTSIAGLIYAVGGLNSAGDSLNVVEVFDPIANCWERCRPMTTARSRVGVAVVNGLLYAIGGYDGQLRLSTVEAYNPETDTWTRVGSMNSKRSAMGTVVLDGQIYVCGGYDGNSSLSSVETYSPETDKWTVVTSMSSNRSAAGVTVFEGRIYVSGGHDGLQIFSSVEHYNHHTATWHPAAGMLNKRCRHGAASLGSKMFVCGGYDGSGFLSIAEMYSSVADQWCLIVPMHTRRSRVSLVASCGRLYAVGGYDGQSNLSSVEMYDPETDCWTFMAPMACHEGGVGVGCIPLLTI
# Sequence of UniProt Q9NUN5 (Q9NUN5 whole entry, looked up): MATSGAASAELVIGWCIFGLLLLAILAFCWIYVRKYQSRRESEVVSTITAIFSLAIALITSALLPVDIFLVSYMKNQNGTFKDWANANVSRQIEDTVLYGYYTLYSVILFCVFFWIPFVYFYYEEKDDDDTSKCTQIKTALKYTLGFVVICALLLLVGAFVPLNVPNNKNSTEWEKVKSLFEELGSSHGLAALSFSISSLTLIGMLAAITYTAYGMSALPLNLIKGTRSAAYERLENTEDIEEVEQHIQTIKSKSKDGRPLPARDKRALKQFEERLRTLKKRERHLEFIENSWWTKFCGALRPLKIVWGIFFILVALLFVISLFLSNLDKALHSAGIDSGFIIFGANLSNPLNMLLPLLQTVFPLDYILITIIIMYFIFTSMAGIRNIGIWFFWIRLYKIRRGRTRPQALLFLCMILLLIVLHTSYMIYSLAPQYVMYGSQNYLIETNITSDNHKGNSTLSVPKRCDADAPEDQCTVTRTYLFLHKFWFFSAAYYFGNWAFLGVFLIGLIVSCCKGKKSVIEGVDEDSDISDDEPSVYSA
# Sequence of UniProt Q9H3U5 (Q9H3U5 whole entry, looked up): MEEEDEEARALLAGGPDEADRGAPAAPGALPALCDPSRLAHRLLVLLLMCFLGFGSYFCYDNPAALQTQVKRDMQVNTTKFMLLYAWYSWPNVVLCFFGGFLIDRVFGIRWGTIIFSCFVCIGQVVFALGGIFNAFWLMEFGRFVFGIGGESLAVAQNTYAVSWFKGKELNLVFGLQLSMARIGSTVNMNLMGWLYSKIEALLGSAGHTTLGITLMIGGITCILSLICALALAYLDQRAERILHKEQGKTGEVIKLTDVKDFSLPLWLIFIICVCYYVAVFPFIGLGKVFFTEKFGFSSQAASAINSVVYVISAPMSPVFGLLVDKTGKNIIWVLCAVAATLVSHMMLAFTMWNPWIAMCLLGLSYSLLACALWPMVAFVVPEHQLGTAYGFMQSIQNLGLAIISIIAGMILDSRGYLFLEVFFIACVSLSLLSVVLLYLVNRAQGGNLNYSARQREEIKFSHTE
# Sequence of UniProt P28290 (P28290 whole entry, looked up): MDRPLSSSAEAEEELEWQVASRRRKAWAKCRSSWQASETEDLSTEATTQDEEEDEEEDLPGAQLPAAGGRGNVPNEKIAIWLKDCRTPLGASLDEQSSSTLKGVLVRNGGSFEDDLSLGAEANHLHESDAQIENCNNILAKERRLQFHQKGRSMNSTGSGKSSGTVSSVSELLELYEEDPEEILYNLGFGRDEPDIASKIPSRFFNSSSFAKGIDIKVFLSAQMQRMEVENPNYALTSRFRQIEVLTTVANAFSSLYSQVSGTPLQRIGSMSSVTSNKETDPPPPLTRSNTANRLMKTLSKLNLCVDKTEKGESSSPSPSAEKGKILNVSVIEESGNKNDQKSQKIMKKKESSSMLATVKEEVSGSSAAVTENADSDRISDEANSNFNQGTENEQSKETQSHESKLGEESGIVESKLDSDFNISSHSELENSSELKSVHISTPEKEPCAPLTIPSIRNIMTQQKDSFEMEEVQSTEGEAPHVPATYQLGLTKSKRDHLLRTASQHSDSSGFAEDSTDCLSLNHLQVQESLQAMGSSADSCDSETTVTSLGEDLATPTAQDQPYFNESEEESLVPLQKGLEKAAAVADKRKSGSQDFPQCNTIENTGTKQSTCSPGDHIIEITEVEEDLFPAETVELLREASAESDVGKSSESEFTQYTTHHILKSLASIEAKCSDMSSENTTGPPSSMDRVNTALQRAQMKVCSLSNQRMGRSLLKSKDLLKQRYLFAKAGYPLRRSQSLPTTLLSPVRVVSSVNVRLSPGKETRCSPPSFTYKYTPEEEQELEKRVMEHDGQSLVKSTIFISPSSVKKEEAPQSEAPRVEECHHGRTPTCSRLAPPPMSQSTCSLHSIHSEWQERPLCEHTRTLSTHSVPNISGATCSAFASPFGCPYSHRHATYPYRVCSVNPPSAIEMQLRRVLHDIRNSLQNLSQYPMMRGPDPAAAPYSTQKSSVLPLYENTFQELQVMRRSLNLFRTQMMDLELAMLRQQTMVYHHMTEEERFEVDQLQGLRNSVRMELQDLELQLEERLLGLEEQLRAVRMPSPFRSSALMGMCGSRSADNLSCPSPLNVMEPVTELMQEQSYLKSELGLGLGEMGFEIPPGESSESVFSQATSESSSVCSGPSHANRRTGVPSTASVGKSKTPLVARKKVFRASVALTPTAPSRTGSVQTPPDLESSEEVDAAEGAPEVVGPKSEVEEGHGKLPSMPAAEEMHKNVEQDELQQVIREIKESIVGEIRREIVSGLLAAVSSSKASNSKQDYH
# Sequence of UniProt Q13422 (Q13422 whole entry, looked up): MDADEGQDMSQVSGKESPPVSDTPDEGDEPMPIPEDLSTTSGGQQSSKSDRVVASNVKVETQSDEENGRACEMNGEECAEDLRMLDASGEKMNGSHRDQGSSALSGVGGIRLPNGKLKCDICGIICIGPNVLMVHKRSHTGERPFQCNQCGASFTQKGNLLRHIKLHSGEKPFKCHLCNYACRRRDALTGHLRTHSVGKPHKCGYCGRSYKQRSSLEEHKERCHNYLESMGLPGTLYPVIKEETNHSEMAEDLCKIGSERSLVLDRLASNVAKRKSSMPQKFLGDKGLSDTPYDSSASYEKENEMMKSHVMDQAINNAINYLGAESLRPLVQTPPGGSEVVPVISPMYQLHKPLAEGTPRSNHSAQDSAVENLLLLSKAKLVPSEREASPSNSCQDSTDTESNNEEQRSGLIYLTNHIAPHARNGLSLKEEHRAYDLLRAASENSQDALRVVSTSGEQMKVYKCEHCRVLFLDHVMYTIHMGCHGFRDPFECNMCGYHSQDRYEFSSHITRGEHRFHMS
# Sequence of UniProt Q15759 (Q15759 whole entry, looked up): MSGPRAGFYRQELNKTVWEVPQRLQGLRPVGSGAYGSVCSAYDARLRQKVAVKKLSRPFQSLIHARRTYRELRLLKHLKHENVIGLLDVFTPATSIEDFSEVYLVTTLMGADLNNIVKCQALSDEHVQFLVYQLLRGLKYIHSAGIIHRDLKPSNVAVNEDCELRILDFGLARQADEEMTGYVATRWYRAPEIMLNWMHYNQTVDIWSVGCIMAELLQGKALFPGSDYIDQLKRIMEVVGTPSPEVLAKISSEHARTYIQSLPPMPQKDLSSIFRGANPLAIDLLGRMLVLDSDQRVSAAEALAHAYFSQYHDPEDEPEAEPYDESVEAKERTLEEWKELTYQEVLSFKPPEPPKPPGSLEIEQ
# Sequence of UniProt Q9NQX7 (Q9NQX7 whole entry, looked up): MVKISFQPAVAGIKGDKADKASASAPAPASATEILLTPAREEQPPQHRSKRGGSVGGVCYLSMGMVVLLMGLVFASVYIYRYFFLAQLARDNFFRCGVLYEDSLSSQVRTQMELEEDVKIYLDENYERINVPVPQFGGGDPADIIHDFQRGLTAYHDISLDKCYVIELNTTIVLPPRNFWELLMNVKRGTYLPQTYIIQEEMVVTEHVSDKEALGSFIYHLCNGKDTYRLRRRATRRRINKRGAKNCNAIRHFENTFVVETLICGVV
row,Target,log2 fold change
1,MAP4 isoform 5 (UniProt P27816),0.083
2,KIF21A (UniProt H0YI78),-0.158
3,LEPROT (UniProt O15243),-0.777 (active)
4,KLHL18 (UniProt O94889),-0.117
5,IP6K1 (UniProt Q92551),-0.667 (active)
6,LRRFIP1 isoform 4 (UniProt Q32MZ4),0.031
7,LPIN3 isoform 2 (UniProt Q9BQK8),0.027
8,ITM2C (UniProt Q9NQX7),-0.445 (active)
9,MFSD1 isoform 6 (UniProt Q9H3U5),-0.427 (active)
10,MED29 (UniProt Q9NX70),-0.038
11,MFSD12 isoform 3 (UniProt Q6NUT3),-0.474 (active)
12,LMBRD1 (UniProt Q9NUN5),-0.708 (active)
13,LOX (UniProt P28300),-0.218
14,KMT2C isoform 3 (UniProt Q8NEZ4),-0.06
15,MAPK11 (UniProt Q15759),-0.853
16,LAPTM4B (UniProt Q86VI4),0.141
17,KXD1 (UniProt Q9BQD3),-0.181
18,MAGED1 isoform 2 (UniProt Q9Y5V3),0
19,IKZF1 isoform 2 (UniProt Q13422),0.031
20,MCOLN3 (UniProt Q8TDD5),0.019
21,MAML1 (UniProt Q92585),0.016
22,ING5 (UniProt Q8WYH8),-0.395
23,ITPRID2 (UniProt P28290),-0.686 (active)
24,LYN isoform 2 (UniProt P07948),-0.078
25,MAP3K20 isoform 2 (UniProt Q9NYL2),0.089

# Compound: CC(C)C[C@@H](C=O)NC(=O)[C@H](CC(C)C)NC(=O)[C@H](CC(C)C)NC(=O)OCc1ccccc1
# Assay: as above
# Method in brief: as §1
row,Target,log2 fold change
1,MAP4 isoform 5 (UniProt P27816),0.014
2,KIF21A (UniProt H0YI78),0.012
3,KLHL18 (UniProt O94889),-0.111
4,IP6K1 (UniProt Q92551),0.069
5,LPIN3 isoform 2 (UniProt Q9BQK8),0.073
6,LRRCC1 (UniProt Q9C099),0.237
7,ITM2C (UniProt Q9NQX7),0.036
8,MFSD1 isoform 6 (UniProt Q9H3U5),0.043
9,LMBRD1 (UniProt Q9NUN5),-0.022
10,IGFBP6 (UniProt P24592),0.097
11,KMT2C isoform 3 (UniProt Q8NEZ4),0.191
12,MAPK11 (UniProt Q15759),-0.091
13,KXD1 (UniProt Q9BQD3),0.041
14,IKZF1 isoform 2 (UniProt Q13422),0.159
15,MCOLN3 (UniProt Q8TDD5),0.029
16,MAML1 (UniProt Q92585),-0.043
17,ITPRID2 (UniProt P28290),0.063

# Compound: CC(C)N(C[C@H]1O[C@@H](n2cnc3c(N)ncnc32)[C@H](O)[C@@H]1O)[C@H]1C[C@@H](CCc2nc3cc(C(C)(C)C)ccc3[nH]2)C1 [pinometostat]
# Assay: as above
# Method in brief: as §1
row,Target,log2 fold change
1,MAPRE3 isoform 2 (UniProt Q9UPY8),-0.101
2,LRRFIP1 isoform 4 (UniProt Q32MZ4),-0.019
3,IKZF1 (UniProt R9R4D9),-0.103
4,MAPK11 (UniProt Q15759),-0.111
5,IGFBP3 isoform 2 (UniProt P17936),-0.004
6,MAML1 (UniProt Q92585),-0.133
7,MAPK7 (UniProt Q13164),0.105
8,ING5 (UniProt Q8WYH8),0.097
9,ITPRID2 (UniProt P28290),0.03
10,LYN isoform 2 (UniProt P07948),0.147
11,MAP3K20 isoform 2 (UniProt Q9NYL2),-0.021

# Compound: CC1=C(C(CC(=O)N1)C2=CC=C(C=C2)C(F)(F)F)C(=O)NC3=C(C=C4C(=C3)C=NN4)F
# Assay: as above
# Method in brief: as §1
row,Target,log2 fold change
1,MAP4 isoform 5 (UniProt P27816),0.298
2,MAPRE3 isoform 2 (UniProt Q9UPY8),0.029
3,MARCHF3 (UniProt Q86UD3),-0.058
4,MAP4K4 isoform 6 (UniProt O95819),-0.033
5,KLHL18 (UniProt O94889),0.026
6,LPIN3 isoform 2 (UniProt Q9BQK8),-0.019
7,ITM2C (UniProt Q9NQX7),-0.368
8,MFSD1 isoform 6 (UniProt Q9H3U5),0.017
9,MED29 (UniProt Q9NX70),-0.08
10,LMBRD1 (UniProt Q9NUN5),0.088
11,LOX (UniProt P28300),0.144
12,KMT2C isoform 3 (UniProt Q8NEZ4),0.002
13,MAGED1 isoform 2 (UniProt Q9Y5V3),0.019
14,IKZF1 isoform 2 (UniProt Q13422),-0.041
15,MCOLN3 (UniProt Q8TDD5),0.03
16,LYN isoform 2 (UniProt P07948),-0.113
17,MAP3K20 isoform 2 (UniProt Q9NYL2),0.01
